What all share (test): DAPPL (digital affinity profiling via proximity ligation, sequencing); 10 mM Tris-HCl pH 7.5, 50 mM NaCl, 1 mM DTT, 4% glycerol, room temperature, 30 min; GST-TFs on glutathione beads, 16-mer random dsDNA library, 0.1% formaldehyde crosslink after washing; high values mean tight binding
One assay addresses ELF1 (Homo sapiens, UniProt P32519 1-619). The settings on record: protein: recombinant; tags: N-terminal GST; dsDNA, one strand shown. In short, it runs like this: (§1)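 Human transcription factors carrying a GST fusion were produced in yeast, bound to glutathione beads, tagged with DNA barcodes and pooled together with a tag-only sample. Each pool was held with 200 nmole of a random double-stranded 16-mer DNA library in Tris/NaCl/DTT/glycerol buffer for 30 min at room temperature, then washed, crosslinked in 0.1% formaldehyde, proximity-ligated with BsaI/T4 ligase (1 h, 37 °C), PCR-amplified and sequenced on an Illumina NextSeq500. Binding signal is the read frequency of each hexamer for a given factor divided by its frequency in the tag-only sample.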

A further assay has as its target T1, EHF (Homo sapiens, UniProt Q9NZC4 1-300).
T1 sequence: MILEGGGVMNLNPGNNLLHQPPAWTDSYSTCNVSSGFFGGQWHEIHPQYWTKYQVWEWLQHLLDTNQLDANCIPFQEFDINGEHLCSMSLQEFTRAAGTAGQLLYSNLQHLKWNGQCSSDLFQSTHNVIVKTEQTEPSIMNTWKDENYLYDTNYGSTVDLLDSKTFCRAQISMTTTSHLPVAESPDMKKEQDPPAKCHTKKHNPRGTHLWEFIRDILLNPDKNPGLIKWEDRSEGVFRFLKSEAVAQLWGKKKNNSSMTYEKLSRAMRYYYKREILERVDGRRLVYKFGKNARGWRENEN
The settings on record: protein: recombinant; tags: N-terminal GST; dsDNA, one strand shown. In short, it runs like this:
as §1

The next assay deals with HSF1 (Homo sapiens, UniProt Q00613 1-529). The settings on record: protein: recombinant; tags: N-terminal GST; chain copies: 3; dsDNA, one strand shown. In a few lines:
as §1

In another assay the target is T2, ELK4 (Homo sapiens, UniProt P28324-2 1-405).
T2 sequence: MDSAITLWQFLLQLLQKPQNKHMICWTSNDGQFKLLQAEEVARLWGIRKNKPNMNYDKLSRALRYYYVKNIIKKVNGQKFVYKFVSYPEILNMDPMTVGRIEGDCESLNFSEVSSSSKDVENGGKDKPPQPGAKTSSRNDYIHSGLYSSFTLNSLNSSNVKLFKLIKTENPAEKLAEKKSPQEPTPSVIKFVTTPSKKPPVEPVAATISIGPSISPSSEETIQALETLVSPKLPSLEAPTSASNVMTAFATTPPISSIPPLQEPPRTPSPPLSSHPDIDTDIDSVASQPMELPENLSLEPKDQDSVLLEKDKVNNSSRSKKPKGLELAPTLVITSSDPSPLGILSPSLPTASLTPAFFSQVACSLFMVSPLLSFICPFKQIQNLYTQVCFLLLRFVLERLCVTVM
The settings on record: protein: recombinant; tags: N-terminal GST; dsDNA, one strand shown. In a few lines:
as §1

The next assay addresses T3, ETV2 (Homo sapiens, UniProt O00321 1-342).
T3 sequence: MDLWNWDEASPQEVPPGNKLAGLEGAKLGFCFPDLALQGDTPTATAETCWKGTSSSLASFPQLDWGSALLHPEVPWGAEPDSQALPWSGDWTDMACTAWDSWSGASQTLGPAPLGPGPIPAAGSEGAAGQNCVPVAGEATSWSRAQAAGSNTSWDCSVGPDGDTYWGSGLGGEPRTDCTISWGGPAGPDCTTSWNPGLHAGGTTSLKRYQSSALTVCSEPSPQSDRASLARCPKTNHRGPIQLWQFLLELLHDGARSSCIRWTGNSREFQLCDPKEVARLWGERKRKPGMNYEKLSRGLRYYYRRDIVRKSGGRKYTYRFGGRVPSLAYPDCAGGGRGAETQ
Particulars: protein: recombinant; tags: N-terminal GST; dsDNA, one strand shown. In short, it runs like this: as §1

For a further assay, the target named is CRX (Homo sapiens, UniProt O43186 1-299). Particulars: protein: recombinant; tags: N-terminal GST; dsDNA, one strand shown. In a few lines: as §1
Sequence of CRX (O43186 whole entry): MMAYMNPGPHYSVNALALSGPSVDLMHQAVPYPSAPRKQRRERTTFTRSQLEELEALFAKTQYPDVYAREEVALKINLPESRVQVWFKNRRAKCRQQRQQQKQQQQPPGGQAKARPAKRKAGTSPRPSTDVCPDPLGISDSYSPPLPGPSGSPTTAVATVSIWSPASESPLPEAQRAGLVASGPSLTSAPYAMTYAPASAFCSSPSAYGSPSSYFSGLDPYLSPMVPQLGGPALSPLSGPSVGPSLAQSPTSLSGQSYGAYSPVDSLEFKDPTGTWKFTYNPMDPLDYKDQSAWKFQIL
Another assay has as its target T4, ERF (Homo sapiens, UniProt P50548 1-548).
T4 sequence: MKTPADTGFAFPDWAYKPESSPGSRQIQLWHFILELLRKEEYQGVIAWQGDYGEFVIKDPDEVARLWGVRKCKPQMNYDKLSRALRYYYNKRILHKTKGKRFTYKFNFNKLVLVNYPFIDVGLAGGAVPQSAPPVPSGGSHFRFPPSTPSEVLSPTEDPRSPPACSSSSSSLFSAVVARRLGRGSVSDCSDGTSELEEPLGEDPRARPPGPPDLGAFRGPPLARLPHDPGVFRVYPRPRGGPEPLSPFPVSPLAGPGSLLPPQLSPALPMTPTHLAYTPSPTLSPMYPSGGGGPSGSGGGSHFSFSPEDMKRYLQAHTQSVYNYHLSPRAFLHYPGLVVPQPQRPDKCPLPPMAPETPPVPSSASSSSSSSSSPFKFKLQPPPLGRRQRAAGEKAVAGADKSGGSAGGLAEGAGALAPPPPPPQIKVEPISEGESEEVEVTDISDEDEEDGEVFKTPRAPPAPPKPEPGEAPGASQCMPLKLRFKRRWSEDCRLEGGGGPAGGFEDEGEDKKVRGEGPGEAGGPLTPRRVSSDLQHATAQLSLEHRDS
Particulars: protein: recombinant; tags: N-terminal GST; dsDNA, one strand shown. In short, it runs like this:
as §1

The target in another assay is T5, ERG (Homo sapiens, UniProt P11308 1-479).
T5 sequence: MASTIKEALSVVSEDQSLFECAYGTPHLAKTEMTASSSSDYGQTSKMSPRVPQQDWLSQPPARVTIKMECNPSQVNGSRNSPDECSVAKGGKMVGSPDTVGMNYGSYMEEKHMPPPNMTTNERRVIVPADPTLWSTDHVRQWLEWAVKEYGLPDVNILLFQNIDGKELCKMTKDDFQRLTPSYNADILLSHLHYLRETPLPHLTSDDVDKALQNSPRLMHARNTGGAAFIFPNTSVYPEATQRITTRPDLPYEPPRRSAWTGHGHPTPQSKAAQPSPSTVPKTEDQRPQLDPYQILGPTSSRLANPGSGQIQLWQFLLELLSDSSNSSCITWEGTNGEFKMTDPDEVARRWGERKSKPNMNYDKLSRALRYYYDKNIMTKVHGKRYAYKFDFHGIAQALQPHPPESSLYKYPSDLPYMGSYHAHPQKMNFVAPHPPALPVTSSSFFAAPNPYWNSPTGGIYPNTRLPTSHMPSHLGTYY
Particulars: protein: recombinant; tags: N-terminal GST; dsDNA, one strand shown. In a few lines:
as §1

The target of another assay is T6, FEV (Homo sapiens, UniProt Q99581 1-238).
T6 sequence: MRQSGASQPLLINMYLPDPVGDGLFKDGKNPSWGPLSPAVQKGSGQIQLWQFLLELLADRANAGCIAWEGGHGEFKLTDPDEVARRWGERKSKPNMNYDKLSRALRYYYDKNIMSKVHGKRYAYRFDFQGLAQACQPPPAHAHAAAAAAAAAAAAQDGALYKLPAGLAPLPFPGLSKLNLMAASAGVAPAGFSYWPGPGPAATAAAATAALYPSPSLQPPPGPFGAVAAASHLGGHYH
The settings on record: protein: recombinant; tags: N-terminal GST; dsDNA, one strand shown. In a few lines:
as §1

Another assay has as its target ELF4 (Homo sapiens, UniProt Q99607 1-663). The settings on record: protein: recombinant; tags: N-terminal GST; dsDNA, one strand shown. In a few lines:
as §1

A further assay concerns the target ETV1 (Homo sapiens, UniProt P50549 1-477). The settings on record: protein: recombinant; tags: N-terminal GST; dsDNA, one strand shown. In a few lines: as §1
The target of a further assay is T7, ETV3L (Homo sapiens, UniProt Q6ZN32 1-361).
T7 sequence: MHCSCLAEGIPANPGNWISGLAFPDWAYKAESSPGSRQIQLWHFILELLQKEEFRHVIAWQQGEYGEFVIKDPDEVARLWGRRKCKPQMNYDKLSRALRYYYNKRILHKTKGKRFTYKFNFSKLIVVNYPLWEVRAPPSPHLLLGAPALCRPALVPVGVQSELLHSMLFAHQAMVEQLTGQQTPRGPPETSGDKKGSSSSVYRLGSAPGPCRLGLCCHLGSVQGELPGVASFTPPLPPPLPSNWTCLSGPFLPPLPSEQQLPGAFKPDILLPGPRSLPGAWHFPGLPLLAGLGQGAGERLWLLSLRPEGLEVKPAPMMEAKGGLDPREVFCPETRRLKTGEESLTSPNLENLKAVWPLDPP
Particulars: protein: recombinant; tags: N-terminal GST; dsDNA, one strand shown. In short, it runs like this:
as §1

The next assay deals with T8, ETS2 (Homo sapiens, UniProt P15036 1-469).
T8 sequence: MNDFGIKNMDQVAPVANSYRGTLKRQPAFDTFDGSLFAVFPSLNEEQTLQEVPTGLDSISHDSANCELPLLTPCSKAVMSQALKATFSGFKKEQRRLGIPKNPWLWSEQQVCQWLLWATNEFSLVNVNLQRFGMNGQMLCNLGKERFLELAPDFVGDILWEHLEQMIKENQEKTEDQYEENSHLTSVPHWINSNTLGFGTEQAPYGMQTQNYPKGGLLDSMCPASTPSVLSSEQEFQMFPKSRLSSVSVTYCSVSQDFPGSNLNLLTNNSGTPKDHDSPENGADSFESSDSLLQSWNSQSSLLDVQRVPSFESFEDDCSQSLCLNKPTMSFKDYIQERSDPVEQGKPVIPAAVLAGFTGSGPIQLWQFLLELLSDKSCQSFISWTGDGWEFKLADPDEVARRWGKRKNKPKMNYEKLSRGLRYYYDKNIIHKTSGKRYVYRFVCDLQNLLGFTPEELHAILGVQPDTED
Particulars: protein: recombinant; tags: N-terminal GST; dsDNA, one strand shown. In a few lines: as §1

For another assay, the target named is T9, SPDEF (Homo sapiens, UniProt O95238 1-335).
T9 sequence: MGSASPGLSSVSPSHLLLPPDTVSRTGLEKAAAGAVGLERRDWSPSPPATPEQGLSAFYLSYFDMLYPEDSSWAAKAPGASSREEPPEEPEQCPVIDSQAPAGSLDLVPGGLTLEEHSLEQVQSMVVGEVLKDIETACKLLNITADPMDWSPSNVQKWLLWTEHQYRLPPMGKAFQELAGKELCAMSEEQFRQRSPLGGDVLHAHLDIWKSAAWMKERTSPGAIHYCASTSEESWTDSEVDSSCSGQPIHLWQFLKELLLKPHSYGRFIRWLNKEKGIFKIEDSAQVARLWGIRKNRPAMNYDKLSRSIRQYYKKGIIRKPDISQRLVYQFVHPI
The settings on record: protein: recombinant; tags: N-terminal GST; dsDNA, one strand shown. In a few lines:
as §1

In another assay the target is T10, ETV7 (Homo sapiens, UniProt Q9Y603 1-341).
T10 sequence: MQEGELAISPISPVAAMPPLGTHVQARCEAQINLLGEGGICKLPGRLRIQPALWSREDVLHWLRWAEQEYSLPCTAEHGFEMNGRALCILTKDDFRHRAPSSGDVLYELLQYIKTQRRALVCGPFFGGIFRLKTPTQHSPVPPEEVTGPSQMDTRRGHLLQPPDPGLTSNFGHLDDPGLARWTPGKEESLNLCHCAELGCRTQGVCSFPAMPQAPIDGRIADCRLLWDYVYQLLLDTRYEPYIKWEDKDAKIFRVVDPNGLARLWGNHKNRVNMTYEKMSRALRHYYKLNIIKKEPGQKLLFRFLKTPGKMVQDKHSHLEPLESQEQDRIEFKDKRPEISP
Particulars: protein: recombinant; tags: N-terminal GST; dsDNA, one strand shown. In short, it runs like this: as §1

The target of another assay is T11, ETV3 (Homo sapiens, UniProt P41162-2 1-143).
T11 sequence: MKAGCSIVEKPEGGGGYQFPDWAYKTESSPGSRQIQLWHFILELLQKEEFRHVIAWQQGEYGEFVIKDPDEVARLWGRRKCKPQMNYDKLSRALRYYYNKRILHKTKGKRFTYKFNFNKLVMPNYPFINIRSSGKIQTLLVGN
Particulars: protein: recombinant; tags: N-terminal GST; dsDNA, one strand shown. In short, it runs like this: as §1

The next assay concerns the target ETV6 (Homo sapiens, UniProt P41212 1-452). The settings on record: protein: recombinant; tags: N-terminal GST; dsDNA, one strand shown. In a few lines: as §1

Sequence of HSF1 (Q00613 whole entry): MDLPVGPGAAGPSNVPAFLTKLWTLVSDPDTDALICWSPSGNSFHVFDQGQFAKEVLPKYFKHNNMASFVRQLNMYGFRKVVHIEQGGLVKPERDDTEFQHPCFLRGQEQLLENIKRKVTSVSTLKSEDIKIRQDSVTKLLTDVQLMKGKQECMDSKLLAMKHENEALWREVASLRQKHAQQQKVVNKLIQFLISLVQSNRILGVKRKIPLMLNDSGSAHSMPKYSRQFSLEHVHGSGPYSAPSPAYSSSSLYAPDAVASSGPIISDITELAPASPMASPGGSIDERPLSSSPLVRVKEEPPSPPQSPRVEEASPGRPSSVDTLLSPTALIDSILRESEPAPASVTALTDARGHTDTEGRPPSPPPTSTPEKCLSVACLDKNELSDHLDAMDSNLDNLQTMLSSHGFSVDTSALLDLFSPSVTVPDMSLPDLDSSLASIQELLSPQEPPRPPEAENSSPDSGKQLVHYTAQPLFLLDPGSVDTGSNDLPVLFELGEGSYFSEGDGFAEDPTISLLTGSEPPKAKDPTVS
Sequence of ELF1 (P32519 whole entry, the tested form may be a part): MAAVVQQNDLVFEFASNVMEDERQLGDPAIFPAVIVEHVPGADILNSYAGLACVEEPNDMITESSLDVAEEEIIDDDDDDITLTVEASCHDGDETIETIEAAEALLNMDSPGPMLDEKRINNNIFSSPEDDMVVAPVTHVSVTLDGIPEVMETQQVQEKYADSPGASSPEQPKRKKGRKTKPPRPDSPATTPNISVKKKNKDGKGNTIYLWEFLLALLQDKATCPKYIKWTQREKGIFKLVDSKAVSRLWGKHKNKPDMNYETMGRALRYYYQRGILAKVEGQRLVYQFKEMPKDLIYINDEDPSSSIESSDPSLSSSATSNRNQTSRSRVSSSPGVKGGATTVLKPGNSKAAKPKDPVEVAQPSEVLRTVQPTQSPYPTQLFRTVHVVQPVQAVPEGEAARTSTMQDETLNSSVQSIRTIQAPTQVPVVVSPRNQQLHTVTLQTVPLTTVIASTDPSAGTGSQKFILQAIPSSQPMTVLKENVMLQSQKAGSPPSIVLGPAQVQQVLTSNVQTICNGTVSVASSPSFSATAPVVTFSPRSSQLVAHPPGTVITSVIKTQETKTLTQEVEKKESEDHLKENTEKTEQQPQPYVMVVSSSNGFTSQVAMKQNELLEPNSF
Sequence of ETV6 (P41212 whole entry): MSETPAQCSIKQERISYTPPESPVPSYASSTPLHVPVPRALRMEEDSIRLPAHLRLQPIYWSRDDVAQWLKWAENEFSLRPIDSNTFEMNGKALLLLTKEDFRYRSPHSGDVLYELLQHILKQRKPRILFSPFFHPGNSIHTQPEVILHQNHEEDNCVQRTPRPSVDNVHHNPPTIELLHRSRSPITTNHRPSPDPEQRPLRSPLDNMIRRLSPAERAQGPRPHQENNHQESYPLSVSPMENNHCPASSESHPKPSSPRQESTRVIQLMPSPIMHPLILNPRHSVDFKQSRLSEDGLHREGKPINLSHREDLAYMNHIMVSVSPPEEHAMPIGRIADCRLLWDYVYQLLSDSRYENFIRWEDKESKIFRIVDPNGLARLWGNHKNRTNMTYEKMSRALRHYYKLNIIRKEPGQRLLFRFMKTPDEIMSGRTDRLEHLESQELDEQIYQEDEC
Sequence of ETV1 (P50549 whole entry): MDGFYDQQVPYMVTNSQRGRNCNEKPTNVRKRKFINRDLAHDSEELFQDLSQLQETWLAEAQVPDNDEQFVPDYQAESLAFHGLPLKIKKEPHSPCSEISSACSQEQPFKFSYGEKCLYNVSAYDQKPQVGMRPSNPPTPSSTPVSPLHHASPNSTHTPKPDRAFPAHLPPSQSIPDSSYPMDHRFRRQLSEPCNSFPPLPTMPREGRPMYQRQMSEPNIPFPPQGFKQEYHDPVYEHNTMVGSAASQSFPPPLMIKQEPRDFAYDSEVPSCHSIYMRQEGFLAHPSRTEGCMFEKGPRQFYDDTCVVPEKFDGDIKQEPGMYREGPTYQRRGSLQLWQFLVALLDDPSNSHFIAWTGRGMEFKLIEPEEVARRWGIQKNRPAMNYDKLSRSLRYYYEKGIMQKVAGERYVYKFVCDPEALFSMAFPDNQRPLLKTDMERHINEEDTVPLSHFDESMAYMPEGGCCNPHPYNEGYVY
Sequence of ELF4 (Q99607 whole entry): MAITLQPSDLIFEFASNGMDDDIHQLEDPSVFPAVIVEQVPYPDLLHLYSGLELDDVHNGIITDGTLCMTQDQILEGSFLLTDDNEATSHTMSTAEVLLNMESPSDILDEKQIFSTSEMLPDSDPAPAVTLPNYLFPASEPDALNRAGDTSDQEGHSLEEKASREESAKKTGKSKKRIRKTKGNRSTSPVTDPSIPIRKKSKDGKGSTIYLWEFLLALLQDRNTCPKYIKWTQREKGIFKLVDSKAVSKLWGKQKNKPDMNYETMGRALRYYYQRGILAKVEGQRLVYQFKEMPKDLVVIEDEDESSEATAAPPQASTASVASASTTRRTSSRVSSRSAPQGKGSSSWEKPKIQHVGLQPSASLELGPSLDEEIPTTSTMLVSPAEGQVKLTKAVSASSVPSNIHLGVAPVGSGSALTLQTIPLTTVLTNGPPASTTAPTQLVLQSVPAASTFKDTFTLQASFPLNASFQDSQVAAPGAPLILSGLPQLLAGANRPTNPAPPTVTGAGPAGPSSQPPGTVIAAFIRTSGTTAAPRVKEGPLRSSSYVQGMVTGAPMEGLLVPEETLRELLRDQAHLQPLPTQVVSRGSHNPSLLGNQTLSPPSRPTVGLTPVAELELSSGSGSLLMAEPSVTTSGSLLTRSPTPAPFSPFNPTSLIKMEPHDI

On to CATTAG, for which the binding signal with ELF1 is 1.05 fold enrichment (6-mer frequency, TF over GST control); with EHF it was 1 fold enrichment (6-mer frequency, TF over GST control); with HSF1 it was 1.07 fold enrichment (6-mer frequency, TF over GST control); with ELK4, 1.1 fold enrichment (6-mer frequency, TF over GST control); in the assay with ETV2, 1.03 fold enrichment (6-mer frequency, TF over GST control); in the assay with CRX, 1.26 fold enrichment (6-mer frequency, TF over GST control). In the assay with ERF, the binding signal is 1.01 fold enrichment (6-mer frequency, TF over GST control).
For ATTAGT, the binding signal in the assay with ERG is 1.01 fold enrichment (6-mer frequency, TF over GST control); in the assay with ELF1, 1.03 fold enrichment (6-mer frequency, TF over GST control); with EHF, 1 fold enrichment (6-mer frequency, TF over GST control); with FEV, 1.01 fold enrichment (6-mer frequency, TF over GST control); with HSF1, 1.69 fold enrichment (6-mer frequency, TF over GST control); with ELF4, 1.06 fold enrichment (6-mer frequency, TF over GST control). Besides, the binding signal with ELK4 was 1.2 fold enrichment (6-mer frequency, TF over GST control); in the assay with ETV2, 1.12 fold enrichment (6-mer frequency, TF over GST control); with CRX it was 2.44 fold enrichment (6-mer frequency, TF over GST control); with ETV1 it was 1.03 fold enrichment (6-mer frequency, TF over GST control); in the assay with ETV3L it was 1.03 fold enrichment (6-mer frequency, TF over GST control); with ETS2, 1.01 fold enrichment (6-mer frequency, TF over GST control). In addition, the binding signal with SPDEF is 1.06 fold enrichment (6-mer frequency, TF over GST control); with ETV7, 1.08 fold enrichment (6-mer frequency, TF over GST control); with ETV3, 1.01 fold enrichment (6-mer frequency, TF over GST control); in the assay with ETV6, 1.01 fold enrichment (6-mer frequency, TF over GST control).

Values taken from paper PMC7862700, “An all-to-all approach to the identification of sequence-specific readers for epigenetic DNA modifications on cytosine”.
